Measured values published in PubChem BioAssay (EPA / NIEHS).
The source made the active and inactive calls. Rule for the calls: active = hit-call score of the fitted dose curve at least 0.9, where 1 is the maximum; inactive = score below 0.9.

What was measured:
[1] = ATG_CRE_CIS: Attagene CIS-FACTORIAL HepG2 Assay for human cAMP Responsive Element (CRE) binding protein 3 (AID 2282926); details: HepG2 CRE cis-reporter, Attagene multiplexed mRNA; actives raise or lower the signal
Summary of the method: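 Assay format: transient reporter transfection of HepG2, 24 h treatment, total RNA isolation with DNase I step. Reporter abundance read by fluorescence after PCR and capillary separation; DMSO-normalised gain or loss fitting.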

[2] = molecular target: CCAAT/enhancer-binding protein beta (Homo sapiens) (UniProt P17676); test: ATG_C_EBP_CIS: Attagene CIS-FACTORIAL HepG2 Assay for human CCAAT/Enhancer Binding Protein (C/EBP) beta (AID 2282927); details: HepG2 Attagene cis-factorial transcription factor reporter; actives raise or lower the signal
CCAAT/enhancer-binding protein beta (Homo sapiens), sequence (P17676 whole entry, looked up): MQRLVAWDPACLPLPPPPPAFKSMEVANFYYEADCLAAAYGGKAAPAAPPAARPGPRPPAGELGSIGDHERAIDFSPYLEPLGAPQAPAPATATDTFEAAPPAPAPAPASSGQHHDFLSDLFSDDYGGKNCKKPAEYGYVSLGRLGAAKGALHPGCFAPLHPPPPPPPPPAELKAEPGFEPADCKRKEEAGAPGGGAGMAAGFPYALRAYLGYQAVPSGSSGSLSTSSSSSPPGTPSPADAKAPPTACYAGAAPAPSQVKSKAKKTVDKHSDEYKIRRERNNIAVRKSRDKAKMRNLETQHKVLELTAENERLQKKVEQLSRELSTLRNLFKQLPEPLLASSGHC
Summary of the method: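 Transiently transfected HepG2 (MRTU library, endogenous TF-driven promoters); 24 h dosing; total RNA → oligo(dT) RT → PCR → 6-FAM primer extension → HpaI digest → CE; fit bidirectionally vs DMSO.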

[3] = ATG_CMV_CIS: Attagene CIS-FACTORIAL HepG2 Assay for human CMV (Internal Marker) (AID 2282928); details: HepG2 CMV promoter reporter, transcription factor profiling; actives raise or lower the signal;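 note: endpoint acts as a background internal control marker rather than a target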
Summary of the method: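 Fluorescence intensity of RT-PCR-derived reporter fragments, resolved by capillary electrophoresis, gives the signal. HepG2 liver cells bearing transfected cis-element reporters were treated 24 h; activity in either direction was fit relative to DMSO-treated controls.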

[4] = ATG_DR4_LXR_CIS: Attagene CIS-FACTORIAL HepG2 Assay for human Liver X Receptor (LXR), DR4 submotif (AID 2282929); details: HepG2 Attagene DR4 cis-reporter, mRNA transcription; actives raise or lower the signal
Summary of the method: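 The endpoint is DR4-element-driven reporter transcripts after 24 h chemical exposure of transfected HepG2 cells. These were measured via RT-PCR and capillary electrophoresis, and gain or loss of signal was fitted relative to DMSO controls.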

[5] = molecular target: Aryl hydrocarbon receptor (Homo sapiens) (UniProt P35869); test: ATG_Ahr_CIS: Attagene CIS-FACTORIAL HepG2 Assay for human Aryl Hydrocarbon Receptor (Ahr) (AID 2282930); details: HepG2 AhR cis-factorial reporter transcription; actives raise or lower the signal
Aryl hydrocarbon receptor (Homo sapiens), sequence (P35869 whole entry, looked up): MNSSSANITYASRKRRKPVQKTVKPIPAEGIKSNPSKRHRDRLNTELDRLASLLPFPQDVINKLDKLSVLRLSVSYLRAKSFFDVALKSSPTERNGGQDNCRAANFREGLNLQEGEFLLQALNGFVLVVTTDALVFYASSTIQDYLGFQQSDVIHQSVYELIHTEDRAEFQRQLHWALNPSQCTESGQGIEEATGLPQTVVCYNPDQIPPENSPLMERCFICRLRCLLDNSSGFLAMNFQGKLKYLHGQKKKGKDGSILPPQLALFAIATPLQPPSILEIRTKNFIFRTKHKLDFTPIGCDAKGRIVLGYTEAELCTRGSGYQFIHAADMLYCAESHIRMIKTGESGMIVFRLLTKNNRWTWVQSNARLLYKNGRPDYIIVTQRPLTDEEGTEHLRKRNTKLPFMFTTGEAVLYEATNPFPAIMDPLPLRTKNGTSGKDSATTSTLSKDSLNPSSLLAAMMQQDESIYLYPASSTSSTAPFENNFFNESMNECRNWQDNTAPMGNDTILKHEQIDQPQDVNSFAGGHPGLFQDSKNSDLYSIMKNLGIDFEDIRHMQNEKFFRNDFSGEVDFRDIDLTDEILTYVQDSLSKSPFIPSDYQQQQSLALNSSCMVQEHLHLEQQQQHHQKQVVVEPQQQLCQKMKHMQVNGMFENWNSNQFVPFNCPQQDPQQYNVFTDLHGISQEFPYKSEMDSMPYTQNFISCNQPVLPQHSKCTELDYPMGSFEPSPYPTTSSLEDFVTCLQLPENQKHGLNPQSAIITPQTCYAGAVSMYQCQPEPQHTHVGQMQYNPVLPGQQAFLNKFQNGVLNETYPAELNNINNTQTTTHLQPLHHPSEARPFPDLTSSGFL
Summary of the method: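 Read-out: reporter mRNA quantified by RT-PCR with fluorescent primer extension and capillary electrophoresis. Human HepG2 liver cells carried transfected cis-promoter reporter units and were exposed to chemical for 24 h; gain or loss fitted relative to DMSO.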

[6] = ATG_AP_1_CIS: Attagene CIS-FACTORIAL HepG2 Assay for human Activator Protein 1 (AP-1) (AID 2282931); details: HepG2 Attagene cis-factorial AP-1 reporter mRNA; actives raise or lower the signal
Summary of the method: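 Readout is reporter transcript level from endogenous transcription factor activity, quantified by RT-PCR with fluorescent primer extension and capillary electrophoresis. Transiently transfected HepG2 cells, 24 h exposure. Curves fitted both directions versus DMSO.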

[7] = ATG_AP_2_CIS: Attagene CIS-FACTORIAL HepG2 Assay for human Activator Protein 2 (AP-2) (AID 2282932); details: HepG2 AP-2 cis-reporter, Attagene transcription factor profiling; actives raise or lower the signal
Summary of the method: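 Liver-derived HepG2 line, cis-reporter system measuring endogenous factors; 24 h dosing; reporter mRNA detected by fluorescent RT-PCR and capillary electrophoresis.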

[8] = ATG_BRE_CIS: Attagene CIS-FACTORIAL HepG2 Assay for human Bone Morphogenetic Protein (BMP) Response Element (BRE) (AID 2282933); details: HepG2 BMP response element reporter, Attagene transcription factor profiling; actives raise or lower the signal
Summary of the method: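 Endogenous transcription factor activity read in transiently transfected HepG2 cells after 24 h chemical exposure. Bidirectional curve fitting against DMSO; readout is reporter transcript level by RT-PCR with capillary electrophoresis of labelled products.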

[9] = molecular target: Retinoic acid receptor alpha (Homo sapiens) (UniProt P10276); test: ATG_DR5_RAR_CIS: Attagene CIS-FACTORIAL HepG2 Assay for human Retinoic Acid Receptor Alpha (RARE), DR5 submotif (AID 2282934); details: HepG2 Attagene cis-factorial RARE DR5 reporter, mRNA; actives raise or lower the signal;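 for AC50: reporter responds to endogenous RAR alpha beta and gamma in HepG2 not RARA alone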
Retinoic acid receptor alpha (Homo sapiens), sequence (P10276 whole entry, looked up): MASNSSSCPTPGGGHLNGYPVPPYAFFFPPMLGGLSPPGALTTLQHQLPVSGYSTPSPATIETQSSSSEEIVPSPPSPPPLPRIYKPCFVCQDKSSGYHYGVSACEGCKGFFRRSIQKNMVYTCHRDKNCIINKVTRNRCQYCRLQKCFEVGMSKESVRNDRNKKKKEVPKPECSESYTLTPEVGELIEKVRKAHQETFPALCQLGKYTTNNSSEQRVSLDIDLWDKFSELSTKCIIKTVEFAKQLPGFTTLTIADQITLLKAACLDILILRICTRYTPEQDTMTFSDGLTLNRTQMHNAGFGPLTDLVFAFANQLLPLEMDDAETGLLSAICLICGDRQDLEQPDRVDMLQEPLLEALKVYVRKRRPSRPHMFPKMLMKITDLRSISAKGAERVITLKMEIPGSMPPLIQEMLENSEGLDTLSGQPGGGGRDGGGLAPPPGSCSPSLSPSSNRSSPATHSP
Summary of the method: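 Read-out: DR5-driven reporter transcript measured by RT-PCR, 6-FAM primer extension, HpaI digest and capillary electrophoresis. Human HepG2 liver cells carry transiently transfected cis-element reporter constructs; dosing lasts 24 h. Gain or loss of signal fitted against DMSO baseline.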

[10] = molecular target: Transcription factor E2F1 (Homo sapiens) (UniProt Q01094); test: ATG_E2F_CIS: Attagene CIS-FACTORIAL HepG2 Assay for human E2F Transcription Factor 1 (AID 2282935); details: HepG2 Attagene cis-reporter, E2F reporter RNA transcripts; actives raise or lower the signal
Transcription factor E2F1 (Homo sapiens), sequence (Q01094 whole entry, looked up): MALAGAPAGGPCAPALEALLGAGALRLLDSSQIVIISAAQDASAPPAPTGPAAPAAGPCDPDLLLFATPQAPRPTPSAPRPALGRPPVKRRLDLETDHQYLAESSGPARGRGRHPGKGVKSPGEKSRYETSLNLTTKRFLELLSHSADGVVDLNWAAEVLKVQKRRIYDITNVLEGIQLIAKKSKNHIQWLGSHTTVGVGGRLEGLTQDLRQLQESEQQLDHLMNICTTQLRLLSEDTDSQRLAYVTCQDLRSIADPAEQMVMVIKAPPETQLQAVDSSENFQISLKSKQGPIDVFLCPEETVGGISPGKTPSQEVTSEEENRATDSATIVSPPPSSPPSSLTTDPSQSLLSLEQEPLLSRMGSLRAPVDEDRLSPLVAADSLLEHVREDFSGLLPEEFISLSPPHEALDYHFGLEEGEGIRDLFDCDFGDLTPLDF
Summary of the method: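 Liver-derived HepG2 cells expressing transfected promoter-driven reporter units received test chemical for 24 hours. Signal gains or losses were fitted bidirectionally against DMSO.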

[11] = ATG_E_Box_CIS: Attagene CIS-FACTORIAL HepG2 Assay for human Enhancer Box (E-box) (AID 2282936); details: HepG2 E-box cis-reporter transcription, actives raise or lower the signal
Summary of the method: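 In this cell-based setup, HepG2 cells bearing transfected promoter-driven reporter units were exposed to chemicals for 24 h; reporter transcripts were amplified, 6-FAM-labelled, cut with HpaI and sized by capillary electrophoresis.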

[12] = ATG_M_61_CIS: Attagene CIS-FACTORIAL HepG2 Assay for M61 Transcription Factor (Internal Marker) (AID 2282937); details: HepG2 Attagene CIS-FACTORIAL M61 internal marker reporter; actives raise or lower the signal
Summary of the method: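 Readout is reporter mRNA by RT-PCR, fluorescent primer extension and capillary electrophoresis, with gain or loss fitted relative to DMSO. Transfected HepG2 cells carrying endogenous-TF-driven cis reporters were exposed to chemicals for 24 hours.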

[13] = ATG_EGR_CIS: Attagene CIS-FACTORIAL HepG2 Assay for human Early Growth Response 1 (EGR1) (AID 2282938); details: HepG2 Attagene CIS-FACTORIAL EGR reporter mRNA; actives raise or lower the signal
Summary of the method: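 After 24 h compound exposure, RNA from reporter-transfected HepG2 cells was reverse-transcribed, PCR-amplified, fluorescently labelled and resolved by capillary electrophoresis. EGR1 reporter transcript changes, up or down, were fitted against DMSO, reflecting endogenous transcription-factor activity.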

[14] = ATG_M_19_CIS: Attagene CIS-FACTORIAL HepG2 Assay for M19 Transcription Factor (Internal Marker) (AID 2282939); details: HepG2 Attagene CIS-FACTORIAL M19 internal marker reporter; actives raise or lower the signal
Summary of the method: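 Internal marker readout, fitted in both directions against DMSO, from HepG2 cells carrying transfected cis-element reporter constructs; RT-PCR and capillary electrophoresis of reporter mRNA after 24 h exposure.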

[15] = ATG_ERE_CIS: Attagene CIS-FACTORIAL HepG2 Assay for Estrogen Response Element (ERE) (AID 2282940); details: HepG2 ERE cis-reporter, Attagene RNA transcript; actives raise or lower the signal
Summary of the method: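 After 24 h compound treatment, RNA from transfected HepG2 cells was reverse-transcribed, reporter cDNA PCR-amplified, FAM-labelled, HpaI-cut and resolved by capillary electrophoresis. ERE-driven cis reporter transcripts reflect endogenous factors; gain or loss scored against DMSO.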

[16] = ATG_Ets_CIS: Attagene CIS-FACTORIAL HepG2 Assay for human Erythroblast Transformation Specific (ETS) (AID 2282941); details: HepG2 ETS cis-reporter transcription, actives raise or lower the signal
Summary of the method: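 Multiplexed reporter transcript profiling: HepG2, 24 h treatment, total RNA to cDNA, PCR, 6-FAM labelling, HpaI cut, capillary electrophoresis. Gain- or loss-of-signal fitted against DMSO.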

[17] = molecular target: Hepatocyte nuclear factor 3-beta (Homo sapiens) (UniProt Q9Y261); test: ATG_FoxA2_CIS: Attagene CIS-FACTORIAL HepG2 Assay for human Forkhead box A2 (FOXA2) (AID 2282942); details: HepG2 cis-reporter transcription factor activity, 24 h; actives raise or lower the signal
Hepatocyte nuclear factor 3-beta (Homo sapiens), sequence (Q9Y261 whole entry, looked up): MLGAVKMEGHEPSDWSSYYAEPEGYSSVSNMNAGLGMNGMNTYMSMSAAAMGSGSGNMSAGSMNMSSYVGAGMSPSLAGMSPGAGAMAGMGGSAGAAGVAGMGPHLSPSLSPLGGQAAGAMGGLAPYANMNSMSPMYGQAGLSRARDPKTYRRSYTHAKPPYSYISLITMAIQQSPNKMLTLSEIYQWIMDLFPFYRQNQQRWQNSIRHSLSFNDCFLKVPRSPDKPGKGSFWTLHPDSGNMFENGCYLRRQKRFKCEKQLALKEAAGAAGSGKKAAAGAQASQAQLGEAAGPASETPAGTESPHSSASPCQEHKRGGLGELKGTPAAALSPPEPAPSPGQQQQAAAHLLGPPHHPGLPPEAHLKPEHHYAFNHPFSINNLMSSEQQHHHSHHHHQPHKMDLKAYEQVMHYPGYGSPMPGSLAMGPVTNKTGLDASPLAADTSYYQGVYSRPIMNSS
Summary of the method: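 Endogenous transcription factor activity is captured via cis-element-driven reporter transcripts in transfected HepG2. Total RNA taken at 24 h post-dosing; labelled RT-PCR products resolved by capillary electrophoresis. Gain or loss fitted versus DMSO.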

[18] = ATG_FoxO_CIS: Attagene CIS-FACTORIAL HepG2 Assay for human Forkhead box O (FoxO) (AID 2282943); details: HepG2 Attagene cis-reporter, FoxO element, mRNA; actives raise or lower the signal
Summary of the method: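 Read-out: fluorescence of 6-FAM-labelled reporter cDNA fragments resolved by capillary electrophoresis. Transiently transfected HepG2 cells were dosed for 24 h; activity fitted in both directions relative to DMSO controls.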

[19] = ATG_GATA_CIS: Attagene CIS-FACTORIAL HepG2 Assay for human GATA Binding Protein (AID 2282944); details: HepG2 GATA cis-element reporter, Attagene multiplex mRNA; actives raise or lower the signal
Summary of the method: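 Reporter transcripts from a GATA cis-regulated unit, among multiplexed reporters in transfected HepG2 cells, were measured by RT-PCR with capillary electrophoresis after 24 h dosing. Induction or loss scored relative to DMSO.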

[20] = ATG_GLI_CIS: Attagene CIS-FACTORIAL HepG2 Assay for human Zinc Finger Protein GLI1 (AID 2282945); details: HepG2, Attagene cis-factorial reporter mRNA, GLI element; actives raise or lower the signal
Summary of the method: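 Transiently transfected HepG2 cells report endogenous transcription factor activity via cis-element-driven reporter units. After 24 h compound exposure, reporter mRNA was measured by RT-PCR with capillary electrophoresis; bidirectional fitting against DMSO baseline.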

Measured: AC50

CCCCCCCCCCCCCCCC[n+]1ccccc1
active: [1] 0.873 µM | [2] 0.852 µM | [3] 33.4 µM | [4] 8.64 µM | [6] 20.4 µM | [7] 21 µM | [9] 7.8 µM | [16] 9.08 µM | [20] 60.1 µM
inactive: all other assays above

CN(C)c1ccc(C(=N)c2ccc(N(C)C)cc2)cc1
active: [1] 0.399 µM | [2] 0.871 µM | [4] 0.056 µM | [5] 0.334 µM | [8] 7.22 µM | [9] 7.38 µM | [11] 56.6 µM | [13] 1.36 µM | [17] 0.721 µM
inactive: all other assays above

CCCOCCOCCOCCO
inactive: all assays above

O=C(Nc1ccccc1SSc1ccccc1NC(=O)c1ccccc1)c1ccccc1
active: [5] 2.79 µM | [6] 62.4 µM | [20] 100 µM
inactive: all other assays above

CC1(C)O[C@@H]2C[C@H]3[C@@H]4C[C@H](F)C5=CC(=O)C=C[C@]5(C)[C@@]4(F)[C@@H](O)C[C@]3(C)[C@]2(C(=O)CO)O1
active: [15] 4.27 µM
inactive: all other assays above

Cc1ccc2oc(=O)ccc2c1
inactive: all assays above

O=P(O)(O)Oc1ccccc1
inactive: all assays above
